Data taken from PubChem BioAssay (NCI).
This is part of a sample that, as a whole, favours compounds with a hit. Of some 83,000 tested, about 20% had one in any assay.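 Negative percent growth values reflect cell death: -40 means 40% of the cells present at the start died, and -100 means all died.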 A number with no mark means an inactive call. The source made the active and inactive calls. How the source made its calls: active means growth percent below 10; inactive means the rest.

Each molecule was assayed on NCI/ADR-RES ovarian (assay: NCI-60 one-dose screen, 48 h (100 = growth as untreated, 0 = no growth, -100 = all killed)). Conditions: 10 µM unless noted.

SMILES | growth
NC1(C(=O)N[C@@H](CCO)c2ccc(Cl)cc2)CCN(c2ncnc3[nH]ccc23)CC1 | 90.7%
COC(=O)c1ccc2c(C(=Nc3ccc(N(C)C(=O)CN4CCN(C)CC4)cc3)c3ccccc3)c(O)[nH]c2c1 | 82.2%
CS(=O)(=O)CCNCc1ccc(-c2ccc3ncnc(Nc4ccc(OCc5cccc(F)c5)c(Cl)c4)c3c2)o1 | 8.75% (active)
C1=C\COCc2cc(ccc2OCCN2CCCC2)Nc2nccc(n2)-c2cccc(c2)COC/1 | 0.945% (active)
O=C(Nc1cn[nH]c1-c1nc2ccc(CN3CCOCC3)cc2[nH]1)NC1CC1 | 76.3%
Cc1cc2c(-c3nc4ccccn4c3N)c(O)c(O)cc2c(O)c1-c1c(C)cc2c(-c3nc4ccccn4c3N)c(O)c(O)cc2c1O | 26.4%
Cc1csc(-c2nnc(Nc3ccc(Oc4ncccc4-c4ccnc(N)n4)cc3)c3ccccc23)c1 | 50%
CC(C)CC(=O)Nc1n[nH]c2c1CN(C(=O)C1CCN(C)CC1)C2(C)C | 96.1%
Cc1ccccc1N1C(c2ccccc2)=NNC12C=CC(=O)C=C2Cl (stereo not given) | 98.7%
C=CCn1c(=O)c2cnc(Nc3ccc(N4CCN(C)CC4)cc3)nc2n1-c1cccc(C(C)(C)O)n1 | 25.1%
